Assay results reported in PubChem BioAssay AID1159580 (chemical genetic matrix, 2015).
The campaign covered roughly 5,500 compounds. About 2,000 (36%) were called active. Not shown: some 18% with an inconclusive outcome. No stated cut-off is given here; in the data, active means normalized growth mostly below about 0.91 (no sharp cut-off); inconclusive means no clear call, values can overlap the other calls; inactive means mostly above about 0.92. Some of the results follow.

Experiment: chemical genetic growth profiling, strain panel (AID 1159580);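 further: tested at 20 µM; growth read once vehicle control cultures reached saturation at 30 °C; 1 = growth at the plate median or of vehicle wells; lower values mean less growth of the strain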
Conditions: growth OD
[1] = S. cerevisiae deletion strains, locus YHR030C, strain SLT2, active compounds read low
[2] = S. cerevisiae deletion strains, locus YMR263W, strain SAP30, active compounds read low
[3] = S. cerevisiae deletion strains, locus YPL241C, strain CIN2, active compounds read low

Measured: normalized growth

CN(C)CCc1c[nH]c2ccc(Cn3cncn3)cc12
inactive: [1] 0.92 | S. cerevisiae deletion strains, locus YHR079C, strain IRE1, active compounds read low 0.928 | S. cerevisiae deletion strains, locus YJL095W, strain BCK1, active compounds read low 0.961 | S. cerevisiae deletion strains, locus YJR066W, strain TOR1, active compounds read low 0.914 | S. cerevisiae deletion strains, locus YLR113W, strain HOG1, active compounds read low 0.918 | S. cerevisiae deletion strains, locus YNL183C, strain NPR1, active compounds read low 0.926 | S. cerevisiae deletion strains, locus YOR231W, strain MKK1, active compounds read low 0.928 | S. cerevisiae deletion strains, locus YPL256C, strain CLN2, active compounds read low 0.936

CC(N)=NCCC[C@H](N)C(=O)O
inactive: S. cerevisiae deletion strains, locus YAL040C, strain CLN3, active compounds read low 1 | S. cerevisiae deletion strains, locus YCL061C, strain MRC1 (second series), active compounds read low 1.01 | S. cerevisiae deletion strains, locus YDR363W, strain ESC2, active compounds read low 1.01 | S. cerevisiae deletion strains, locus YER002W, strain NOP16, active compounds read low 0.997 | [2] 1.02 | S. cerevisiae deletion strains, locus YMR307W, strain GAS1, active compounds read low 1.01 | S. cerevisiae deletion strains, locus YNL175C, strain NOP13, active compounds read low 1.01 | S. cerevisiae deletion strains, locus YNL197C, strain WHI3, active compounds read low 0.999 | S. cerevisiae deletion strains, locus YNL224C, strain SQS1, active compounds read low 1 | S. cerevisiae deletion strains, locus YOR083W, strain WHI5 (second series), active compounds read low 1.02 | [3] 1.01

Cc1cc(/C=N/NC(N)=S)c2c(C)ccc(C(C)C)cc1-2
inactive: S. cerevisiae deletion strains, locus YAL013W, strain DEP1, active compounds read low 1.02 | S. cerevisiae deletion strains, locus YBR229C, strain ROT2, active compounds read low 1.04 | S. cerevisiae deletion strains, locus YCL061C, strain MRC1, active compounds read low 1.02 | S. cerevisiae deletion strains, locus YDL101C, strain DUN1, active compounds read low 1.05 | S. cerevisiae deletion strains, locus YDL134C, strain PPH21, active compounds read low 1.01 | S. cerevisiae deletion strains, locus YDR150W, strain NUM1, active compounds read low 1 | S. cerevisiae deletion strains, locus YEL061C, strain CIN8, active compounds read low 1.01 | S. cerevisiae deletion strains, locus YGR078C, strain PAC10, active compounds read low 1.01 | [1] 1.12 | S. cerevisiae deletion strains, locus YHR087W, strain rtc3, active compounds read low 1.06 | S. cerevisiae deletion strains, locus YJR043C, strain POL32, active compounds read low 1.01 | S. cerevisiae deletion strains, locus YJR075W, strain HOC1, active compounds read low 1.02 | S. cerevisiae deletion strains, locus YLR039C, strain RIC1, active compounds read low 1.02 | S. cerevisiae deletion strains, locus YLR058C, strain SHM2 (second series), active compounds read low 1.03 | S. cerevisiae deletion strains, locus YLR085C, strain ARP6, active compounds read low 1.03 | S. cerevisiae deletion strains, locus YLR262C, strain YPT6, active compounds read low 1.02 | S. cerevisiae deletion strains, locus YML094W, strain GIM5, active compounds read low 1.07 | S. cerevisiae deletion strains, locus YMR219W, strain ESC1, active compounds read low 1.03 | [2] 0.986 | S. cerevisiae deletion strains, locus YNL153C, strain GIM3, active compounds read low 1.02 | S. cerevisiae deletion strains, locus YNL298W, strain CLA4 (second series), active compounds read low 1.05 | S. cerevisiae deletion strains, locus YNR030W, strain Alg12, active compounds read low 1.08 | S. cerevisiae deletion strains, locus YPL055C, strain LGE1, active compounds read low 1.04 | [3] 1.01 | S. cerevisiae deletion strains, locus YPR135W, strain CTF4, active compounds read low 1.17 | S. cerevisiae strains, strain wild type, active compounds read low 1.02
active: S. cerevisiae deletion strains, locus YNL322C, strain KRE1, active compounds read low 1.06 [resistant]
